Measured values reported in PubChem BioAssay (EPA / NIEHS).
Values joined by “and” are separate entries in the source; they are usually repeats but may differ in a detail not shown here. Equal values may be shown once. Inconclusive results are not listed. Some compounds were tested as several samples or in several runs, with calls that do not always agree. Active and inactive are the calls of the source. The calls were made as follows, unless noted: active = hit-call score of the fitted dose curve at least 0.9, where 1 is the maximum; inactive = score below 0.9.

What was measured:
[1] = TOX21_p53_BLA_p2_viability: Viability Assessment in the Tox21 HCT-116 p53 Agonism Beta-lactamase Assay, Phase 2 (AID 2283591; active = hit-call score of the fitted dose curve at least 0.9, where 1 is the maximum;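 also: compound exposure lasted 16 h at 37 °C; actives lower the ATP signal meaning cytotoxicity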)
In short: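 Cytotoxicity readout: CellTiter-Glo ATP luminescence, 30 min at room temperature, after the beta-lactamase read. Cells were HCT116 exposed 16 h at 37C to compounds pin-transferred at 217-fold dilution from DMSO stocks.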

[2] = target: Cellular tumor antigen p53 (Homo sapiens) (UniProt P04637); assay: TOX21_p53_BLA_p2_ratio: Tox21 HCT-116 p53 Agonism Beta-lactamase Assay, Ratio, Phase 2 (AID 2283592; active = hit-call score of the fitted dose curve at least 0.9, where 1 is the maximum)
In short: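 Human colon HCT116 cells with an inducible p53 beta-lactamase reporter are exposed to test chemicals for 16 h at 37C. Reporter induction is read as the 460/530 nm emission ratio after CCF4-AM loading, normalized to DMSO.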

[3] = TOX21_p53_BLA_p3_viability: Viability Assessment in the Tox21 HCT-116 p53 Agonism Beta-lactamase Assay, Phase 3 (AID 2283593; active = hit-call score of the fitted dose curve at least 0.9, where 1 is the maximum;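 also: cells exposed to compound for 16 h before reading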)
In short: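 Cellular ATP was quantified by CellTiter-Glo luminescence, read after 30 min at room temperature. Beforehand, HCT116 cells (4000/well) received compound 5 h post-seeding, 217-fold diluted from DMSO, then incubated 16 h at 37C.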

[4] = target: Cellular tumor antigen p53 (Homo sapiens) (UniProt P04637); assay: TOX21_p53_BLA_p3_ratio: Tox21 HCT-116 p53 Agonism Beta-lactamase Assay, Ratio, Phase 3 (AID 2283596; active = hit-call score of the fitted dose curve at least 0.9, where 1 is the maximum)
In short: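 HCT116 p53-bla cells (4000/well) given compound in DMSO (217-fold dilution) after 5 h, incubated 16 h at 37C. CCF4-AM substrate 2 h at room temperature; 460/530 nm emission ratio, gain fitted against DMSO.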

[5] = TOX21_p53_BLA_p5_viability: Viability Assessment in the Tox21 HCT-116 p53 Agonism Beta-lactamase Assay, Phase 5 (AID 2283600; active = hit-call score of the fitted dose curve at least 0.9, where 1 is the maximum)
In short: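 Seeded cells (4000/well) settle 5 h before compound addition. Plates then incubate 16 h at 37C, receive FRET substrate for 2 h, and finally CellTiter-Glo, with luminescence measured after a 30 min room-temperature incubation.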

[6] = CCTE_Shafer_MEA_dev_firing_rate_mean: CCTE's Neural Network Formation Assay for Mean Firing Rate, Shafer Lab (AID 2284031)
In short: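 Primary rat cortical neurons on 48-well MEA plates, exposed from plating day 0 with dosing renewed on DIV 5 and 9. Mean well firing rate over active electrodes, recorded days 5, 7, 9, 12, summarised as trapezoidal AUC.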

[7] = CCTE_Shafer_MEA_dev_per_burst_spike_percent: CCTE's Neural Network Formation Assay for Percent of Spikes in a Burst, Shafer Lab (AID 2284032);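 as to AC50: fitted as a decrease in burst spike percentage below DMSO baseline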
In short: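 Rat primary cortical neurons on 16-electrode MEA wells, dosed from plating day 0 for 12 days with renewal on DIV 5 and 9; spikes-in-bursts percentage averaged over bursting electrodes, collapsed as AUC across days 5, 7, 9, 12; loss direction versus DMSO.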

[8] = CCTE_Shafer_MEA_dev_active_electrodes_number: CCTE's Neural Network Formation Assay for Number of Active Electrodes, Shafer Lab (AID 2284040; active = hit-call score of the fitted dose curve at least 0.9, where 1 is the maximum;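 also: potency for loss of active electrodes versus DMSO so lower counts are hits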)
In short: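 Primary rat cortical neurons on 16-electrode MEA wells, exposed from day 0 through day 12 with compound renewed at DIV 5 and 9 feeds. Active electrodes (mean firing ≥5 spikes/min) counted at DIV 5, 7, 9, 12; trapezoidal AUC across days, loss-of-signal versus DMSO.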

[9] = CCTE_Shafer_MEA_dev_burst_rate: CCTE's Neural Network Formation Assay for Burst Rate, Shafer Lab (AID 2284042)
In short: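 Primary rat cortical neurons on PEI-coated 48-well MEA plates (laminin added with cells at plating) (16 electrodes/well), exposed from plating to day 12, dosing renewed at DIV 5 and 9. Burst rate averaged over active electrodes, recorded DIV 5, 7, 9, 12, summarized as AUC; loss versus DMSO.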

[10] = CCTE_Shafer_MEA_dev_bursting_electrodes_number: CCTE's Neural Network Formation Assay for Number of Bursting Electrodes, Shafer Lab (AID 2284043; active = hit-call score of the fitted dose curve at least 0.9, where 1 is the maximum;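 also: potency is for loss of bursting electrodes relative to DMSO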)
In short: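 Read-out is the per-well number of electrodes bursting at least once every 2 minutes, recorded on days 5, 7, 9 and 12 and collapsed by trapezoidal area under the curve. Cultures were primary rat cortical neurons on MEA plates, treated continuously from plating.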

[11] = CCTE_Shafer_MEA_dev_per_burst_interspike_interval: CCTE's Neural Network Formation Assay for Burst Interspike Interval, Shafer Lab (AID 2284044);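 also: mean spike spacing inside bursts as AUC over recordings on days 5 7 9 12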
In short: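 Spontaneous activity of maturing rat cortical networks is recorded on DIV 5, 7, 9 and 12 under chronic compound exposure beginning at plating. Endpoint: burst interspike interval well-mean, collapsed into trapezoidal AUC and fitted in the negative direction relative to DMSO.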

[12] = CCTE_Shafer_MEA_dev_burst_duration_mean: CCTE's Neural Network Formation Assay for Mean Burst Duration, Shafer Lab (AID 2284045)
In short: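 Read-out: average first-to-last-spike interval within single-electrode bursts, averaged over bursting electrodes per well, then summarised as area under the curve across days 5, 7, 9 and 12. Developing rat cortical networks were exposed from day 0.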

[13] = CCTE_Shafer_MEA_dev_interburst_interval_mean: CCTE's Neural Network Formation Assay for Mean Interburst Interval, Shafer Lab (AID 2284046);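 also: well-mean interburst interval of bursting electrodes as AUC over four recording days; curve fitted for decrease in interburst interval relative to DMSO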
In short: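 Recordings on days 5, 7, 9 and 12 give well-mean interburst interval across actively bursting electrodes, summarized as area under the curve. Cultures: rat cortical neurons, continuous exposure from day 0, compound renewed at feeds; decrease analyzed versus DMSO.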

[14] = CCTE_Shafer_MEA_dev_network_spike_number: CCTE's Neural Network Formation Assay for Number of Network Spikes, Shafer Lab (AID 2284048);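 also: synchronized bursts across electrodes counted on days 5 7 9 12 and integrated as AUC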
In short: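 Developing networks of primary rat cortical neurons are treated over 12 days starting at plating, with media and compound fully replaced on DIV 5 and 9. Network spike counts from four recording days are integrated as trapezoidal AUC.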

[15] = CCTE_Shafer_MEA_dev_network_spike_peak: CCTE's Neural Network Formation Assay for Mean Number of Electrodes in Network Spike, Shafer Lab (AID 2284049);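 also: fitted for loss of signal meaning fewer electrodes in network spikes than DMSO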
In short: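 Rat cortical primary culture, 1.5 x 10^5 cells/well, 48-well MEA (16 electrodes/well). Dosing day 0 through DIV 12, full media/compound exchange DIV 5, 9. AxIS adaptive spike detection; AUC over days 5/7/9/12; loss-of-signal vs DMSO.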

[16] = CCTE_Shafer_MEA_dev_spike_duration_mean: CCTE's Neural Network Formation Assay for Mean Spike Duration, Shafer Lab (AID 2284051);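 also: mean network spike duration pooled as area under curve over DIV 5 to 12 recordings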;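 as to AC50: potency for a decrease in mean network spike duration versus DMSO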
In short: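 Primary rat cortical neurons on 16-electrode MEA wells (PEI-coated, laminin in plating drop), exposed from plating through DIV 12 with compound renewed at DIV 5 and 9. Mean network-spike duration recorded DIV 5, 7, 9, 12; trapezoidal AUC across days, DMSO baseline.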

[17] = CCTE_Shafer_MEA_dev_network_spike_duration_std: CCTE's Neural Network Formation Assay for Standard Deviation of Network Spike Duration, Shafer Lab (AID 2284052);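 also: area under curve of spike duration SD across recording days 5 to 12; hits are decreases in network spike duration SD versus DMSO vehicle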
In short: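 Primary rat cortical neurons on PEI-coated 16-electrode MEA wells, exposed from plating day 0 through day 12 with compound renewed at DIV 5 and 9. Network spike duration SD recorded on days 5, 7, 9, 12, collapsed as trapezoidal AUC; loss-of-signal fit versus DMSO.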

[18] = CCTE_Shafer_MEA_dev_per_network_spike_spike_number_mean: CCTE's Neural Network Formation Assay for Mean Number of Spikes in a Network Spike, Shafer Lab (AID 2284053);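 also: fitted as decrease in spikes per network spike relative to DMSO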
In short: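 Primary rat cortical neurons on 48-well, 16-electrode MEA plates were exposed from plating to DIV 12, with dosing renewed on DIV 5 and 9. Spikes per network spike (0.05 s peak window) were recorded on DIV 5, 7, 9 and 12 and collapsed as trapezoidal AUC versus DMSO.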

[19] = CCTE_Shafer_MEA_dev_per_network_spike_spike_percent: CCTE's Neural Network Formation Assay for Percent of Spikes in a Network Spike, Shafer Lab (AID 2284054)
In short: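 Rat primary cortical cultures, 1.5 x 10^5 cells/well on MEA. Continuous compound exposure d0–12, medium/compound renewed DIV 5, 9. Network-spike spike % (0.05 s peak window), AUC over 4 recordings, DMSO baseline.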

[20] = CCTE_Shafer_MEA_dev_LDH: CCTE's Lactate Dehydrogenase Assay for Cytotoxicity in the Neural Network Formation Assay, Shafer Lab (AID 2284068; active = hit-call score of the fitted dose curve at least 0.9, where 1 is the maximum;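 also: exposure for twelve days from plating with re-dosing on DIV 5 and 9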)
In short: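 Primary rat cortical neurons were plated on PEI/laminin MEA plates and exposed from day 0 for twelve days, with compound renewed at DIV 5 and 9. Cytotoxicity was determined by spectrophotometric LDH assay relative to DMSO.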

[21] = UKN5_HCS_SBAD2_neurite_outgrowth: University of Konstanz (UKN) Leist Lab Neurite Outgrowth Assay in human iPSC-derived immature Dorsal Root Ganglia Neurons (UKN5) (AID 2284070); conditions: actives raise or lower the signal
In short: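 SBAD2 iPSC-derived immature peripheral neurons on Matrigel, 100.000 cells/cm2, medium with CHIR99021 (1.5 uM), SU5402 (5 uM), DAPT (5 uM); compound added 1 h post-seeding for 24 h. Calcein-AM neurite area by high-content imaging; Hoechst H-33342 viability; bidirectional fit vs DMSO.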

[22] = CCTE_Shafer_MEA_dev_AB: CCTE's Alamar Blue Assay for Cytotoxicity in the Neural Network Formation Assay, Shafer Lab (AID 2284083; active = hit-call score of the fitted dose curve at least 0.9, where 1 is the maximum;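 also: twelve days of exposure from plating with re-dosing on DIV 5 and 9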)
In short: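 Primary rat cortical neurons on PEI-coated 48-well MEA plates, 1.5 x 10^5 cells/well in laminin drop; compound exposure from day 0 of plating for twelve days, renewed at medium changes on DIV 5 and 9. Viability read as resazurin reduction by fluorescence, relative to DMSO.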

[23] = CCTE_Shafer_MEA_dev_mutual_information_norm: CCTE's Neural Network Formation Assay for Mutual Information Normalization, Shafer Lab (AID 2284091);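 also: mutual information between electrodes summarised as area under curve across four recording days; potency is for a decrease in mutual information relative to DMSO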
In short: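 Developing rat cortical networks on 16-electrode MEA wells are treated throughout formation (DIV 0–12). Shared electrode information is recorded four times, converted to area-under-curve, and fitted for decreases against DMSO vehicle.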

[24] = CCTE_Shafer_MEA_dev_correlation_coefficient_mean: CCTE's Neural Network Formation Assay for Mean Correlation Coefficient, Shafer Lab (AID 2284093);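 also: well mean pairwise spike train correlation integrated as AUC over recording days 5 to 12; potency fitted for loss of correlation relative to DMSO vehicle wells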
In short: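 Spontaneous activity recorded on days 5, 7, 9 and 12 post-plating; pairwise spike correlations are averaged across active electrodes and collapsed to an area-under-curve. Rat cortical cultures are dosed from plating through 12 days, with compound renewed at media changes.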

[25] = UKN4_HCS_LUHMES_neurite_outgrowth: University of Konstanz (UKN) Leist Lab Neurite Outgrowth Assay in human LUHMES cells (UKN4) (AID 2284206); conditions: actives raise or lower the signal
In short: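 Human LUHMES neuronal precursors, differentiated 2 days then replated without cAMP and GDNF, exposed to compounds for 24 h. Neurite area imaged by high-content microscopy after calcein-AM live staining; Hoechst H-33342 for viability; bidirectional fit versus DMSO.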

Measured: AC50

Chain of Cellular tumor antigen p53 (Homo sapiens) (P04637 whole entry, looked up): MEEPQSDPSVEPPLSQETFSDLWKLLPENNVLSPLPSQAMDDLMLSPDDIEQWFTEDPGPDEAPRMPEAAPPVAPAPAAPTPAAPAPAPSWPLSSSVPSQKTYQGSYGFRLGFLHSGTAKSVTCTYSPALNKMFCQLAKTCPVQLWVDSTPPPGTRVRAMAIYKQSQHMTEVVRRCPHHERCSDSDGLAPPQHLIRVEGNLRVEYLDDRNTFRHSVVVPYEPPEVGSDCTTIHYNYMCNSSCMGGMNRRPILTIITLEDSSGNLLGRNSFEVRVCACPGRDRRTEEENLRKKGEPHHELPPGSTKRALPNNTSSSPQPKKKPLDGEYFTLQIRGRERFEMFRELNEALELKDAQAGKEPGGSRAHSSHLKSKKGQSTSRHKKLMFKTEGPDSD

Brc1ccc(Oc2ccc(Br)cc2Br)c(Br)c1
active: [7] 14.2 µM | [8] 19.8 nM and 10 µM | [10] 22.5 nM and 8.36 µM | [15] 13.2 nM and 10 µM | [16] 15 µM | [18] 25.4 nM and 4 µM | [19] 15.1 µM | [20] 12.3 µM | [22] 8.31 µM | [23] 13.4 nM and 1.98 µM | [24] 92.3 nM and 4.26 µM | [25] 21.8 µM
inactive: [1] | [2] | [3] | [4] | [5] | [6] | [7] | [9] | [11] | [12] | [13] | [14] | [16] | [17] | [19] | [20] | [21] | [22]
